# Measurements taken from PubChem BioAssay (NCATS).
# Results filed as inconclusive are left out. The source made the active and inactive calls. The call rests on the fitted dose curve; in most records, active means well fitted curve in the direction sought with a large enough effect; inconclusive means small, poorly fitted or top-dose-only effect, or another doubt; inactive means no such curve, though single readings can be large; an effect the other way counts as inactive or inconclusive.
# Biological target: Cytochrome P450 2C19 (Homo sapiens) (UniProt P33261)
# Test: qHTS Assay for Inhibitors and Substrates of Cytochrome P450 2C19 (AID 899); further: nearly all actives have a fitted effect of over 60% in size; further: potency means the concentration at half of the fitted maximal effect; on activity, negative = inhibition: on the % scale 0 is the no-effect control and ±100 the full control effect
# Settings: recombinant CYP2C19, luciferin-H EGE luminescence; series mostly up to 57.1 µM; activity, negative = inhibition: at the top concentration
# In short: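 NADPH-dependent conversion of Luciferin-H EGE (10uM, at KM) by 5nM enzyme in 50mM KPO4, 60 min at 37C following 10 min compound preincubation. Stopped with luciferin detection buffer; luminescence read after 20 min.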
# Chain of Cytochrome P450 2C19 (Homo sapiens) (P33261 whole entry, looked up): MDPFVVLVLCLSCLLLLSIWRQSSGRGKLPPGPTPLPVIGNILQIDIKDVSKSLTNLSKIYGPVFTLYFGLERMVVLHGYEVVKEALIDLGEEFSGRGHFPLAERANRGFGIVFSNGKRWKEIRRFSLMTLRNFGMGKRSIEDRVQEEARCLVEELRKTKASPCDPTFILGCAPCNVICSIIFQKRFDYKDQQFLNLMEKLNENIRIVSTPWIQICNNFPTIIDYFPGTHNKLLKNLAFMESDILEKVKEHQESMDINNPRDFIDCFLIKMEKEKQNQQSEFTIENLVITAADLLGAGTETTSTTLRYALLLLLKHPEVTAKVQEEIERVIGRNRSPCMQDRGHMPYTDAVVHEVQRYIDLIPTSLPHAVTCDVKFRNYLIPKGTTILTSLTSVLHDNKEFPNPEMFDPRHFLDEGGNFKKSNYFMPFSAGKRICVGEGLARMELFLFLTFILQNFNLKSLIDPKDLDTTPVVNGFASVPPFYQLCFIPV
SMILES,Potency,"activity, negative = inhibition"
COc1cccc(-c2cc(=O)c3ccccc3o2)c1N,6.31 µM (active),
CCCNC(=O)NS(=O)(=O)c1ccc(Cl)cc1,,123% (inactive)
O=c1c(-c2ccc(O)cc2)coc2cc(O)ccc12,,-23.5% (inactive)
CCCCC1C(=O)N(c2ccccc2)N(c2ccccc2)C1=O,,-15.2% (inactive)
O=c1cc(-c2ccc(O)cc2)oc2cc(O)cc(O)c12,7.94 µM (active),
CC(=O)CCCCn1c(=O)c2c(ncn2C)n(C)c1=O,,17% (inactive)
CC(=O)c1ccc(S(=O)(=O)NC(=O)NC2CCCCC2)cc1,,14.1% (inactive)
CCN(CC)C(=O)c1ccc(O)c(OC)c1,,-3.01% (inactive)

# System: not listed separately
# Test: Confirmation and Secondary Assay for Modulators of Hemoglobin Beta Chain Splicing at IVS2 654 locus (AID 910);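 further: per-well total GFP intensity by laser scanning cytometry after 2-day treatment; % of control where 0% means no effect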
# Settings: HeLa EGFP-654 splicing reporter, GFP fluorescence, 48 h; series mostly up to 46.1 µM; activation (splicing correction): at the top concentration
# In short: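 HeLa cells stably carrying EGFP interrupted by mutant beta-globin IVS2-654 intron (CMV-driven) were treated with compound for 2 days at 37C; corrected splicing was scored as total peak GFP intensity per well (488 nm excitation, 500-520 nm emission).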
row,SMILES,activation (splicing correction)
1,NCCS,1.57% (inactive)
2,O=C1NC(=O)C(c2ccccc2)(c2ccccc2)N1,8.85% (inactive)
3,CCCNC(=O)NS(=O)(=O)c1ccc(Cl)cc1,-1.61% (inactive)
4,CC(C)OC(=O)C(C)(C)Oc1ccc(C(=O)c2ccc(Cl)cc2)cc1,-7.39% (inactive)
5,O=c1c(-c2ccc(O)cc2)coc2cc(O)ccc12,1.89% (inactive)
6,CC/C(=C(\c1ccccc1)c1ccc(OCCN(C)C)cc1)c1ccccc1,6.14% (inactive)
7,CCn1cc(C(=O)O)c(=O)c2ccc(C)nc21,7.78% (inactive)
8,CCCCC1C(=O)N(c2ccccc2)N(c2ccccc2)C1=O,1.3% (inactive)
9,O=c1cc(-c2ccc(O)cc2)oc2cc(O)cc(O)c12,1.27% (inactive)
10,CC(=O)CCCCn1c(=O)c2c(ncn2C)n(C)c1=O,2.15% (inactive)
11,CN(C)CCC(c1ccccc1)c1ccccn1 (centres undefined),1.94% (inactive)
